Reference: PubChem BioAssay (EPA / NIEHS)
Records with an inconclusive call do not appear. Activity calls are given as the source filed them. Rule for the calls, unless noted: active = hit-call score of the fitted dose curve at least 0.9, where 1 is the maximum; inactive = score below 0.9.

Tests used:
[1] = CCTE_Harrill_HTTr_Viability_DMEM_6hr: (Pilot) CCTE's 6-hour Cell Viability Assessment for the High-Throughput Transcriptomics (HTTr) Platform, in MCF-7 cells cultured in DMEM + 10% fetal bovine serum, Harrill Lab (AID 2283973)
Summary of the method: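 MCF-7 cells in DMEM + 10% FBS, eight-point dilution series, 6 h exposure. Membrane integrity by propidium iodide exclusion with high-content imaging; bidirectional fit versus DMSO.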

[2] = CCTE_Harrill_HTTr_Viability_DMEM_12hr: (Pilot) CCTE's 12-hour Cell Viability Assessment for the High-Throughput Transcriptomics (HTTr) Platform, in MCF-7 cells cultured in DMEM + 10% fetal bovine serum, Harrill Lab (AID 2283974)
Summary of the method: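 MCF-7 cells in DMEM + 10% FBS exposed 12 h to an eight-point dilution series; membrane integrity scored by propidium iodide exclusion with high-content imaging, bidirectional fitting versus DMSO.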

[3] = CCTE_Harrill_HTTr_Viability_DMEM_24hr: (Pilot) CCTE's 24-hour Cell Viability Assessment for the High-Throughput Transcriptomics (HTTr) Platform, in MCF-7 cells cultured in DMEM + 10% fetal bovine serum, Harrill Lab (AID 2283975)
Summary of the method: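 MCF-7 cells in DMEM with 10% FBS exposed for 24 hours to an eight-point dilution series. Membrane integrity by propidium iodide exclusion with high content imaging; bidirectional fit against DMSO.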

[4] = CCTE_Harrill_HTTr_Viability_PRF_DMEM_6hr: (Pilot) CCTE's 6-hour Cell Viability Assessment for the High-Throughput Transcriptomics (HTTr) Platform, in MCF-7 cells cultured phenol red-free DMEM + 10% charcoal-stripped fetal bovine serum, Harrill Lab (AID 2283976)
Summary of the method: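 MCF-7 cells in phenol red-free DMEM with 10% charcoal-stripped FBS exposed 6 hours to an eight-point dilution series. Propidium iodide exclusion imaged; curves fitted bidirectionally against DMSO.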

[5] = CCTE_Harrill_HTTr_Viability_PRF_DMEM_12hr: (Pilot) CCTE's 12-hour Cell Viability Assessment for the High-Throughput Transcriptomics (HTTr) Platform, in MCF-7 cells cultured in phenol red-free DMEM + 10% charcoal-stripped fetal bovine serum, Harrill Lab (AID 2283977)
Text: This is a cell-based assay that evaluates cell viability using high content imaging to evaluate membrane integrity using propidium iodide dye exclusion in a 384 well format.One of seven assay components measured from the CCTE_Harrill_HTTr_Viability assay. This was part of a pilot experiment. This is a cell-based assay that evaluates cell viability in MCF-7 cells cultured in phenol red-free DMEM + 10% charcoal-stripped fetal bovine serum. High content imaging is used to evaluate membrane integrity using propidium iodide dye exclusion. Measurements are taken at 12 hours after chemical dosing in 384-well format.The assay component endpoint CCTE_Harrill_HTTr_Viability_PRF_DMEM_12hr was analyzed with bidirectional fitting relation to DMSO as the negative control and baseline of activity. Using a type of viability reporter to understand changes in cytotoxicity, gain-of-signal activity can be used to evaluate membrane integrity using propidium iodide dye exclusion. To generalize the intended target to other relatable targets, this assay endpoint is annotated to cell cycle, where the subfamily is cytotoxicity.
Chemicals were tested in MCF7 cells in an eight point dilution series with a twelve hour exposure duration.

[6] = TOX21_TR_RXR_BLA_Antagonist_Followup_viability: Viability Assessment in the Tox21 Thyroid Hormone Receptor beta Retinoid X Receptor alpha (RXRa) Antagonism Beta-lactamase (BLA) Follow-Up Assay (AID 2283979; active = hit-call score of the fitted dose curve at least 0.9, where 1 is the maximum)
Summary of the method: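 RXRa-UAS-bla HEK293T cells seeded 2,500/well in phenol red-free DMEM with 2% charcoal-stripped FBS, attached 5 h, then exposed to compounds at 11 concentrations in triplicate for 16 h at 37C/5% CO2. Viability read by CellTiter-Glo ATP luminescence; bidirectional fit versus DMSO.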

[7] = CCTE_Harrill_HTTr_Viability_PRF_DMEM_24hr: (Pilot) CCTE's 24-hour Cell Viability Assessment for the High-Throughput Transcriptomics (HTTr) Platform, in MCF-7 cells cultured in phenol red-free DMEM + 10% charcoal-stripped fetal bovine serum, Harrill Lab (AID 2283980)
Summary of the method: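 MCF-7 cells in phenol red-free DMEM with 10% charcoal-stripped FBS, eight-point dilution series, 24 h exposure. Membrane integrity by propidium iodide exclusion with high content imaging; bidirectional fit vs DMSO.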

[8] = CCTE_Harrill_HTTr_Apoptosis_DMEM_6hr: (Pilot) CCTE's 6-hour Apoptosis Assessment for the High-Throughput Transcriptomics (HTTr) Platform, in MCF-7 cells cultured in DMEM + 10% fetal bovine serum, Harrill Lab (AID 2283981)
Summary of the method: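 Caspase-3/7 activation read by high content imaging with CellEvent Caspase 3/7 Green in MCF-7 cells (DMEM + 10% FBS), 6 h after dosing; eight-point dilution series. Bidirectional fitting relative to DMSO baseline.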

[9] = CCTE_Harrill_HTTr_Apoptosis_DMEM_12hr: (Pilot) CCTE's 12-hour Apoptosis Assessment for the High-Throughput Transcriptomics (HTTr) Platform, in MCF-7 cells cultured in DMEM + 10% fetal bovine serum, Harrill Lab (AID 2283982)
Summary of the method: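 MCF-7 cells in DMEM + 10% FBS, exposed 12 h to an eight-point dilution series; caspase-3/7 activation imaged with CellEvent Green. Bidirectional fit versus DMSO.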

[10] = CCTE_Harrill_HTTr_Apoptosis_DMEM_24hr: (Pilot) CCTE's 24-hour Apoptosis Assessment for the High-Throughput Transcriptomics (HTTr) Platform, in MCF-7 cells cultured in DMEM + 10% fetal bovine serum, Harrill Lab (AID 2283983)
Summary of the method: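 MCF-7 cells in DMEM + 10% FBS, eight-point dilution series, 24 h exposure. Caspase-3/7 activation imaged by high-content imaging with CellEvent Caspase 3/7 Green. Bidirectional curve fitting against DMSO baseline.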

| Compound | outcome [1] | outcome [2] | outcome [3] | outcome [4] | outcome [5] | outcome [6] | outcome [7] | outcome [8] | outcome [9] | outcome [10] | AC50 [3] | AC50 [7] |
| --- | --- | --- | --- | --- | --- | --- | --- | --- | --- | --- | --- | --- |
| CON=C(C(=O)OC)c1ccccc1CON=C(C)c1cccc(C(F)(F)F)c1 | inactive | inactive | inactive | inactive | inactive | inactive | inactive | inactive | inactive | inactive | – | – |
| C=C(C)[C@H]1Cc2c(ccc3c2O[C@@H]2COc4cc(OC)c(OC)cc4[C@@H]2C3=O)O1 | inactive | inactive | – | inactive | inactive | inactive | – | inactive | inactive | inactive | 0.0311 µM (active) | 0.0246 µM (active) |
| CCNc1nc(Cl)nc(NC(C)(C)C#N)n1 | inactive | inactive | inactive | inactive | inactive | – | inactive | inactive | inactive | inactive | – | – |
| CSC1=N[C@@](C)(c2ccccc2)C(=O)N1Nc1ccccc1 | – | – | – | – | – | inactive | – | – | – | – | – | – |
| CC(C1CC1)C(O)(Cn1cncn1)c1ccc(Cl)cc1 (centres undefined) | inactive | inactive | inactive | inactive | inactive | – | inactive | inactive | inactive | inactive | – | – |
